Experimental data: PubChem BioAssay (NCI)
The panel holds about 83,000 compounds, 20% with a hit somewhere; the sample as a whole holds those more often.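 Assay: single dose, 48 h. Readout: percent growth (0 = no net growth; negative = cell death). Active: <10.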 Activity calls are given as the source filed them.

Legend:
Assay in all cases: NCI-60 one-dose screen, 48 h (100 = growth as untreated, 0 = no growth, -100 = all killed)
[1] = test system: NCI-H23 lung; conditions: 10 µM unless noted
[2] = test system: NCI-H322M lung; conditions: 10 µM unless noted
[3] = test system: HOP-62 NSCLC; conditions: 10 µM unless noted
[4] = test system: NCI-H460 lung; conditions: 10 µM unless noted
[5] = test system: HOP-92 NSCLC; conditions: 10 µM unless noted
[6] = test system: NCI-H522 lung; conditions: 10 µM unless noted
[7] = test system: A549/ATCC NSCLC; conditions: 10 µM unless noted
[8] = test system: 786-0 renal; conditions: 10 µM unless noted
[9] = test system: DU-145 prostate; conditions: 10 µM unless noted
[10] = test system: K-562 leukemia; conditions: 10 µM unless noted
[11] = test system: MALME-3M melanoma; conditions: 10 µM unless noted
[12] = test system: MDA-MB-231 breast; conditions: 10 µM unless noted
[13] = test system: RXF 393 renal; conditions: 10 µM unless noted
[14] = test system: SF-268 CNS; conditions: 10 µM unless noted
[15] = test system: SF-295 CNS; conditions: 10 µM unless noted
[16] = test system: SF-539 CNS; conditions: 10 µM unless noted
[17] = test system: UACC-257 melanoma; conditions: 10 µM
[18] = test system: M14 melanoma; conditions: 10 µM unless noted
[19] = test system: COLO 205 colon; conditions: 10 µM unless noted

Measured: growth

COc1cc(NC(=O)c2cc3ccccc3nc2Nc2ccc(F)cc2)cc(OC)c1OC
inactive: [1] 39.8% | [2] 65.8% | [3] 83.2% | [4] 40.3% | [5] 28.5% | [6] 49.8% | [7] 42.8% | [8] 53.5% | [9] 69.8% | [10] 37.3% | [11] 66.7% | [12] 51.2% | [13] 50.6% | [14] 50.9% | [15] 39.5% | [16] 40.5% | [17] 27.6% | [18] 30.2%

COc1cccc(NC(=O)Cn2cc3c(=O)oc4ccccc4c3n2)c1
inactive: [1] 102% | [2] 98.9% | [3] 116% | [4] 101% | [5] 93.8% | [6] 83.1% | [7] 105% | [8] 98.4% | [19] 101% | [9] 103% | [10] 103% | [11] 103% | [12] 96.6% | [14] 103% | [15] 97.2% | [16] 102% | [17] 101%

CCNC(=O)CCCCC(=O)c1c(C)[nH]c(/C=C2\N=C(c3ccc[nH]3)C=C2OC)c1C
active: [4] -65.1% | [5] -71.6% | [6] -91.7% | [8] -51.9% | [19] 1.23% | [9] 2.48% | [12] 0.721% | [13] -48% | [15] -22.1% | [18] 5.27%
inactive: [1] 35% | [2] 37.9% | [3] 42.7% | [10] 51.5% | [11] 51.6% | [14] 27.2% | [16] 54.8% | [17] 54.6%

O=C(O)C(Cc1ccccc1)N1C(=O)/C(=C/C(Cl)=C/c2ccc([N+](=O)[O-])cc2)SC1=S (stereo unspecified)
active: [6] 0.83% | [8] -31.6% | [10] 9.61% | [11] 3.53% | [13] -47.1% | [18] -13.7%
inactive: [1] 16.1% | [2] 70.9% | [3] 47.7% | [4] 50.1% | [5] 20% | [7] 81.2% | [19] 17.4% | [9] 35% | [12] 29.5% | [14] 19.2% | [15] 88.8% | [16] 29.6% | [17] 18.1%

CCOC(=O)CC(C#N)(CC(=O)OCC)C(=O)OCC
inactive: [1] 106% | [2] 112% | [3] 117% | [4] 115% | [5] 68% | [6] 114% | [7] 84.6% | [8] 104% | [9] 113% | [10] 111% | [11] 127% | [12] 101% | [13] 99.6% | [14] 111% | [15] 101% | [16] 107% | [17] 73.9% | [18] 102%

CC(=O)Nc1nc(C(=O)N2N=C(C)/C(=C/c3ccccc3)C2=O)cs1
inactive: [1] 108% | [2] 102% | [4] 106% | [5] 108% | [6] 85.4% | [7] 101% | [8] 105% | [19] 103% | [9] 111% | [10] 98.4% | [11] 96.8% | [12] 113% | [14] 105% | [15] 108% | [16] 97.2% | [17] 104% | [18] 95.2%

COc1ccc(/C=C/c2nc(N3CCOCC3)c3cc(F)c(F)cc3n2)cc1OC
inactive: [1] 34.8% | [2] 70.2% | [4] 36.4% | [5] 33.7% | [6] 26% | [7] 30.9% | [8] 45.4% | [19] 15.6% | [9] 53.5% | [10] 16.4% | [11] 42.3% | [12] 55.4% | [13] 48.6% | [14] 53.5% | [15] 19.3% | [16] 56.8% | [17] 20.5% | [18] 28%

CCCCCCOc1ccc(C2(Cl)c3ccccc3N(C)c3ccccc32)cc1
inactive: [1] 24.5% | [2] 57.1% | [3] 82.4% | [5] 83.1% | [6] 55.4% | [7] 47.1% | [8] 47.2% | [19] 61.7% | [9] 55.7% | [10] 48.8% | [12] 32.7% | [13] 57% | [14] 49.5% | [15] 28.9% | [16] 89.3% | [18] 12.9%
active: [4] -25.7% | [11] -21.5%

Cc1ccc2c(c1)C(C)Cc1c(N(C)C)ncnc1N2C (stereo unspecified)
inactive: [1] 50.5% | [2] 81.2% | [3] 36.4% | [4] 15.5% | [5] 52.4% | [7] 49.3% | [8] 34.8% | [19] 32.4% | [9] 68.7% | [10] 12.8% | [11] 53.2% | [12] 56.3% | [13] 40.1% | [14] 47.3% | [16] 28.3% | [18] 24.7%
active: [6] 4.76% | [15] 6.52%
